Compound activity deposited in PubChem BioAssay by several laboratories.
Only some compounds are listed: those with a hit (about 2.7% of all), similar ones and a draw of the others.
TMEM16A inh: inhibitors of mouse TMEM16A calcium-activated chloride channel | Q8BHY3 | HEK293 TMEM16A/YFP iodide influx fluorescence, ionomycin | normalized B-score (activity score, 25-100; higher = stronger inhibition) at 10 µM | 310,000 compounds, 1.2% hits | AID 588511;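 active means ratio plate-corrected score three or more library SD toward inhibition, starting fluorescence score within five deviations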;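 further: score derived from kinetic fluorescence span divided by baseline fluorescence per well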
Target sequence (Q8BHY3 whole entry, looked up): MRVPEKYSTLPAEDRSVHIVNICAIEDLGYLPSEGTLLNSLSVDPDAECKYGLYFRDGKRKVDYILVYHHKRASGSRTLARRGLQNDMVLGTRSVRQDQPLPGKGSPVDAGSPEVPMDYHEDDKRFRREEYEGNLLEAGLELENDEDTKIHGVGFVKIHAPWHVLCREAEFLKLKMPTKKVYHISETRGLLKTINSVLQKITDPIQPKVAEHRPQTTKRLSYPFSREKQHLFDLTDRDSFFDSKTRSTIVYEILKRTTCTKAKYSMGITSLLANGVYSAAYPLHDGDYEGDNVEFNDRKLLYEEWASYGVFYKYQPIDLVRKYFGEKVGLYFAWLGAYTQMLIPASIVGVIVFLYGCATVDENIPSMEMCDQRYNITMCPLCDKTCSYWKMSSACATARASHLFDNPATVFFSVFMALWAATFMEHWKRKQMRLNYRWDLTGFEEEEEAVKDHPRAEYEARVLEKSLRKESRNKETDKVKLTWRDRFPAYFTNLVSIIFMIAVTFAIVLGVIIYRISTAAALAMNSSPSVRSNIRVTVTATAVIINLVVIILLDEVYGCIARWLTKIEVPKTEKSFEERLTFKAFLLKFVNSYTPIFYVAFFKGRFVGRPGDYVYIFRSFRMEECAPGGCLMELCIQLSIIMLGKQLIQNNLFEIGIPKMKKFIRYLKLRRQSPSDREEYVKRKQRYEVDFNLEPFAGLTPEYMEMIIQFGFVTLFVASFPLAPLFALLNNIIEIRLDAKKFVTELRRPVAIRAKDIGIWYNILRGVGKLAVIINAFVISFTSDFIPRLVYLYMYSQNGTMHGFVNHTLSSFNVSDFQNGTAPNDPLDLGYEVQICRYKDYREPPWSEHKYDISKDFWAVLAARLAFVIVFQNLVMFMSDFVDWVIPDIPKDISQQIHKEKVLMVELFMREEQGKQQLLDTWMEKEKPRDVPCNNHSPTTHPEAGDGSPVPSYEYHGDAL
CHT block: inhibitors of human choline transporter CHT; Q9GZV3; CHT-expressing cells, membrane potential dye, choline response; hits give low values; B-score at 10 µM; 310,000 compounds, 0.86% hits; AID 488975;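 active means B-score over 3 SD under the library average, and starting fluorescence ratio not unusually high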;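 further: choline stimulus applied at its EC90 after an EC20 pre-addition; B-score computed on integrated fluorescence ratio after choline addition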
ANO1 activ: activators or potentiators of mouse TMEM16A chloride channel. Q8BHY3. B-score at 10 µM. 340,000 compounds, 0.3% hits. HEK293 TMEM16A/YFP-H148Q/I152L, iodide quench fluorescence; hits give low values;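 active means fluorescence-ratio B-score plate-corrected deviation score at least 3 library SD below zero, with starting fluorescence score within 5 deviations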;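 further: channel opened by trigger with iodide after compound preincubation; score built on the fluorescence ratio of max minus min over baseline; more negative score means more quench and so TMEM16A activation or potentiation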
IDE cell inh: inhibits human insulin-degrading enzyme in HEK cells | 320,000 compounds, 0.41% hits | inhibition, % at 5.59 µM | FAbetaB cleavage, fluorescence polarization;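 active means percent inhibition above the average of all tested compounds plus 3 SD, set per screening campaign, cut at about 16% in these data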;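 further: IDE supplied by intact live HEK cells; FP after avidin binding of uncleaved biotin substrate so inhibition keeps polarization high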
CHT allo act: allosteric activators of human choline transporter CHT; Q9GZV3; CHT-expressing cells, membrane potential dye, choline EC20; hits give high values; LV-AA mutant CHT in HEK293 cells; B-score at 10 µM; 310,000 compounds, 0.49% hits;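 active means initial fluorescence not abnormally high and integrated response B-score, plate-corrected, over 3 SD above library mean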
IDE act: boosts human insulin-degrading enzyme activity in HEK cells; FAbeta-B cleavage, fluorescence polarization; 0% vehicle, 100% cell-free pure enzyme wells; 340,000 compounds, 0.073% hits; P14735; activation, % at 5.96 µM; AID 493087;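 active means activation above the mean of all tested compounds plus 3 SD, set per screening campaign, cut at about 17% in these data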
CHT inh conf: confirmation of human choline transporter CHT inhibitors; CHT-expressing cells, choline membrane potential dye; LV-to-AA substituted CHT, HEK293 cells; 2,400 compounds, 70% hits; AID 493221; CHT activity remaining % of control (hits give low values), % at 10 µM; shares compounds with CHT block;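 active means choline transporter activity left, mean of duplicates at 10 µM, below buffer-only control mean minus 3 SD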;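 further: depolarization triggered by choline at its EC90 following an EC20 pre-addition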
HEK293 CHT ctr: counter-screen for CHT inhibitors: effect in parental HEK293 cells | shares compounds with CHT block | membrane potential dye, choline response; active = decrease or increase beyond buffer ±3SD | membrane potential ratio readout (active if shifted either direction beyond buffer ±3SD; no single direction) at 10 µM | 2,400 compounds, 4% hits | AID 493222;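 further: parental cells lack the transporter so any hit is non-specific; ratio is peak minus trough fluorescence over baseline after EC90 choline challenge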
A number is an active result.

`O=C(CN1C(=O)S/C(=C\c2cccc(Cl)c2)C1=O)NCCCn1ccnc1` gave TMEM16A inh inactive, CHT block -5.85, ANO1 activ inactive, IDE cell inh inactive, CHT allo act inactive, IDE act inactive, CHT inh conf 55.9% and HEK293 CHT ctr inactive.
For Cc1cc(S(=O)(=O)Nc2ccc(C(=O)NCC(C)(C)N3CCOCC3)cc2)ccc1F the results were TMEM16A inh inactive, CHT block inactive, ANO1 activ inactive, IDE cell inh inactive, CHT allo act inactive and IDE act inactive.
`CCCC1=NN2C(=N)/C(=C\c3ccc(SCc4ccco4)o3)C(=O)N=C2S1` gave TMEM16A inh inactive, CHT block -5.8, ANO1 activ inactive, IDE cell inh 18, CHT allo act inactive, IDE act inactive, CHT inh conf 69% and HEK293 CHT ctr inactive.
For COc1cc(OC)c(NC(=S)Nc2cccc(C(C)=O)c2)cc1Cl the results were TMEM16A inh inactive, CHT block inactive, ANO1 activ inactive, IDE cell inh inactive, CHT allo act inactive and IDE act inactive.
`CC[C@H](C)[C@H](NC(=O)c1ccc(Cl)cc1)C(=O)OCC(=O)c1ccc2c(c1)NC(=O)CO2` gave TMEM16A inh inactive, CHT block -5.71, ANO1 activ inactive, IDE cell inh inactive, CHT allo act inactive, IDE act inactive, CHT inh conf 31.7% and HEK293 CHT ctr inactive.
For CCCCNC(=O)c1onc(CSc2ccc(C(C)C)cc2)c1C(=O)O the results were TMEM16A inh 25, CHT block -8.22, ANO1 activ inactive, IDE cell inh inactive, CHT allo act inactive, IDE act inactive, CHT inh conf 69.2% and HEK293 CHT ctr inactive.
`CCOC(=O)C1CCN(c2c(NCCC(C)C)c(=O)c2=O)CC1` gave TMEM16A inh inactive, CHT block -6.43, ANO1 activ inactive, IDE cell inh inactive, CHT allo act inactive, IDE act inactive, CHT inh conf inactive and HEK293 CHT ctr inactive.
`O=C(Cn1nc(C(F)(F)F)cc1C1CC1)NCc1ccccc1F` gave TMEM16A inh inactive, CHT block -5.79, ANO1 activ inactive, IDE cell inh inactive, CHT allo act inactive, IDE act inactive, CHT inh conf 65.0% and HEK293 CHT ctr inactive.
Screening CC(=O)n1cc(Nc2ccc([N+](=O)[O-])cc2)c2ccccc21 returned TMEM16A inh inactive, CHT block inactive, ANO1 activ inactive, IDE cell inh inactive, CHT allo act inactive and IDE act inactive.
O=C(NCc1ccccc1CN1CCCC1)c1ccc(Cl)c(N2CCCC2=O)c1 was read as ANO1 activ inactive, IDE cell inh inactive and IDE act inactive.
For O=C(COC(=O)C1(c2ccccc2F)CCCC1)N1CCN(C(=O)c2ccco2)CC1 the results were TMEM16A inh inactive, CHT block -5.42, ANO1 activ inactive, IDE cell inh inactive, CHT allo act inactive, IDE act inactive, CHT inh conf 67.9% and HEK293 CHT ctr inactive.
`CCOC(=O)Cc1c(C)nc(N)[nH]c1=O` gave TMEM16A inh inactive, CHT block inactive, ANO1 activ inactive, IDE cell inh inactive, CHT allo act inactive and IDE act inactive.
Screening Cc1ccc(CSc2ccc(S(=O)(=O)N3CCCC3)cn2)cc1 returned ANO1 activ inactive, IDE cell inh inactive and IDE act inactive.
For CCS(=O)c1ccccc1C(=O)OCC(=O)Nc1ccc2ccccc2c1 (configuration not stated) the results were ANO1 activ inactive, IDE cell inh inactive and IDE act inactive.
For Cc1ccc(S(=O)(=O)N2CCOCC2)cc1C(=O)NCc1ccccc1CN1CCCC1 the results were ANO1 activ inactive, IDE cell inh inactive and IDE act inactive.
`CC(C)(C)c1ccc(OCC(=O)NNC(=O)CCc2ccccc2)cc1` gave TMEM16A inh inactive, CHT block inactive, ANO1 activ inactive, IDE cell inh inactive, CHT allo act inactive and IDE act inactive.
Cc1ccc(C)c(N(C)S(=O)(=O)c2cccc3nsnc23)c1 was read as TMEM16A inh inactive, CHT block -5.22, ANO1 activ inactive, IDE cell inh inactive, CHT allo act inactive, IDE act inactive, CHT inh conf inactive and HEK293 CHT ctr inactive.
Screening CCCCc1nc(NCCO)c(C#N)c2c1CCCC2 returned TMEM16A inh inactive, CHT block -5.91, ANO1 activ inactive, IDE cell inh inactive, CHT allo act inactive, IDE act inactive, CHT inh conf inactive and HEK293 CHT ctr inactive.
CCOCCCNC(=O)/C(C#N)=C/c1ccc([N+](=O)[O-])o1 was read as TMEM16A inh inactive, CHT block -7, ANO1 activ inactive, IDE cell inh inactive, CHT allo act inactive, IDE act inactive, CHT inh conf 58% and HEK293 CHT ctr inactive.
COc1ccccc1NC(=O)C(C)OC(=O)C(C)SCC(=O)Nc1ccc(C)cc1 (configuration not stated) was read as ANO1 activ inactive and IDE act inactive.
O=C(C1CCN(S(=O)(=O)c2cccc3nsnc23)CC1)N1CCN(c2ccccc2F)CC1 was read as TMEM16A inh inactive, CHT block inactive, ANO1 activ inactive, IDE cell inh inactive, CHT allo act inactive and IDE act inactive.
For CC(C)(C)CC(C)(C)NCC(O)COc1c(F)cc(Br)cc1F (configuration not stated) the results were TMEM16A inh inactive, CHT block -5.5, ANO1 activ inactive, IDE cell inh inactive, CHT allo act inactive, IDE act inactive, CHT inh conf 60% and HEK293 CHT ctr -9.
`CCn1c(=O)cc(SCC(=O)Nc2ccc(OC)c(OC)c2)c2ccccc21` gave TMEM16A inh inactive, CHT block -5.98, ANO1 activ inactive, IDE cell inh inactive, CHT allo act inactive, IDE act inactive, CHT inh conf inactive and HEK293 CHT ctr inactive.
`Cc1cc([N+](=O)[O-])ccc1NC(=O)c1cc2ccccc2o1` gave TMEM16A inh inactive, CHT block inactive, ANO1 activ inactive, IDE cell inh inactive, CHT allo act inactive and IDE act inactive.
For CCCc1nnc(NC(=O)c2nc(S(=O)(=O)Cc3ccc(C)cc3)ncc2Cl)s1 the results were TMEM16A inh inactive, CHT block -7.4, ANO1 activ inactive, IDE cell inh inactive, CHT allo act inactive, IDE act inactive, CHT inh conf 7.6% and HEK293 CHT ctr inactive.
